# Assay outcomes deposited in PubChem BioAssay by National Center for Advancing Translational Sciences (NCATS).
# NPC1 promoter act = qHTS Assay for NPC1 Promoter Activators | Huh7 NPC1 promoter luciferase reporter, 24 h | Potency, µM (highest dose often 9.22 µM), usual class: activators | 320,000 tested, 2.4% active | AID 485313, 2010; also: nearly all actives have a fitted effect of over 60% in size
#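 Compounds in DMSO were transferred onto Huh7 NPC1-luciferase reporter cells pre-incubated 2 h; after 24 h at 37 °C, Amplite reagent was dispensed and luminescence recorded 10 min later.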
# KinaseGlo FLuc = Counterscreen for Luciferase (Kinase-Glo TM) Inhibition; Potency, µM (top dose mostly 38.3 µM), hits mostly inhibitors; 200,000 tested, 0.28% active; AID 1379, 2008; Kinase-Glo luciferase, ATP luminescence, 8 min; also: nearly all actives have a fitted effect of over 60% in size
#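 Substrate mix (final 50 mM imidazole pH 7.2, 50 mM KCl, 7 mM MgCl2, 10 uM ATP, 0.01% Tween 20, 0.05% BSA) plus pin-tool compound, then Kinase-Glo detection mix; 8 min ambient, luminescence read.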
# Rab9 prom act = qHTS Assay for Rab9 Promoter Activators; Huh7 Rab9 promoter-luciferase reporter, luminescence, 24 h; Potency, µM (titrated, usually from 9.22 µM), usual class: activators; 320,000 tested, 2.8% active; AID 485297, 2010; also: nearly all actives have a fitted effect of over 60% in size
#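 Cell-based reporter: Huh7 stable for Rab9 promoter-driven luciferase, plated in reduced-serum medium with 10% FBS at 1500 cells/well, compound-treated 24 h at 37 °C, luminescence read after 10 min reagent.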
# ELG1 genotoxic = qHTS screen for small molecules that induce genotoxicity in human embryonic kidney (HEK293T) cells expressing luciferase-tagged ELG1; 330,000 tested, 1.3% active; HEK293T ELG1-luciferase reporter, luminescence, 16 h; Potency, µM (doses to about 46 µM), actives largely listed as activators; also: nearly all actives have a fitted effect of over 60% in size
#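 Genotoxicity was scored as increased ELG1-luciferase reporter signal, measured by ONE-Glo luminescence (30 min, room temperature). Compound or vehicle exposure of the HEK293T reporter cells lasted 16 hr at 37°C.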
# SMN2 splice enh = qHTS Assay for Enhancers of SMN2 Splice Variant Expression. HEK293 SMN2-luciferase splicing reporter, luminescence, 30-36 h. 210,000 tested, 2.8% active. Potency, µM (highest dose often 46.1 µM), usual class: activators. AID 1458, 2008; also: nearly all actives have a fitted effect of over 55% in size
#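 qHTS luciferase splicing reporter: luminescence rises when SMN2 exon 7 is included in transfected HEK293 cells. Compound exposure lasted 30-36 h at 37C, with 4.5 mM final sodium butyrate as control, followed by a ONE-Glo read.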
# FLuc modulator = qHTS profiling assay for firefly luciferase inhibitor/activator using purifed enzyme and Km concentrations of substrates (counterscreen for miR-21 project). Luciferin 4-monooxygenase (Photinus pyralis), P08659. purified FLuc, Km substrates, luminescence inhibition. Potency, µM (doses to about 57.5 µM), usual class: inhibitors. 360,000 tested, 6.9% active; also: nearly all actives have a fitted effect of over 55% in size
# Target sequence (P08659 whole entry, looked up): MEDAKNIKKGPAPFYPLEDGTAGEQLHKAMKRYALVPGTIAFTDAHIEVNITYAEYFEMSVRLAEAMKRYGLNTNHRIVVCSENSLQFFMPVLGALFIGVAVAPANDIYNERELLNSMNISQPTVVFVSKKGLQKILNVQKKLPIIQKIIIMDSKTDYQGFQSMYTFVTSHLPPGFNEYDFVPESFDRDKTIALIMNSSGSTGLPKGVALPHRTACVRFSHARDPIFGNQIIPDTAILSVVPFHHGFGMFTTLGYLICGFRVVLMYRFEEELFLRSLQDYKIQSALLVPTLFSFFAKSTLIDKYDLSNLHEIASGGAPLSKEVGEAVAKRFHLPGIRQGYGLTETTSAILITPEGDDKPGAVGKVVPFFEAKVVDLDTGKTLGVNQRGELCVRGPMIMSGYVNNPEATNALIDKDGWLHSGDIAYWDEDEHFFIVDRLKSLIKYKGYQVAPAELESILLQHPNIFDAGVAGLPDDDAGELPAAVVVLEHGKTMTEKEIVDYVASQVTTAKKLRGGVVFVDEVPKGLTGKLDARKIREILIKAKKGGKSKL
#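 Purified P. pyralis luciferase (10nM final) with 10uM D-luciferin and 10uM ATP (Km levels) in 50mM Tris acetate pH 7.5, 10mM Mg acetate, 0.01% Tween-20, 0.05% BSA; qHTS 6-point titration, ~60 µM downward; luminescence read.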
# A number is an active result; n = inactive; u = inconclusive; x = no result given; [ ] = another dose, or the depositor's remark. The list is not random: actives were taken first. Their share in the collection is about 7.5%. Calls follow the shape of the dose curve; as a rule, active = well fitted curve in the direction sought with a large enough effect; inconclusive = small, poorly fitted or top-dose-only effect, or another doubt; inactive = no such curve, though single readings can be large; an effect the other way counts as inactive or inconclusive.
SMILES,NPC1 promoter act,KinaseGlo FLuc,Rab9 prom act,ELG1 genotoxic,SMN2 splice enh,FLuc modulator
C/C(=N\Nc1ccc(C(=O)O)cc1)c1ccc(S(=O)(=O)NCc2ccco2)cc1,n,x,u,n,x,16.9µM
CCc1cccc(NC(=O)CCc2c(C)nn(-c3ccc(N4CCCCC4)nn3)c2C)c1,n,x,u,n,x,11µM
Cn1cc(Cl)c(C(=O)N/N=C/c2ccc(OS(=O)(=O)c3ccccc3)cc2)n1,n,n,n,n,n,23.9µM
CCOc1ccc(OCC)c(NC(=O)c2cc3ccccn3n2)c1,x,x,x,x,x,n
CC(NC(=O)C1CCN(C(=O)c2ccc(F)cc2)CC1)c1ccc(-n2ccnc2)cc1 (stereo not given),n,x,n,n,x,n
COc1ccc(-c2nc(S(=O)(=O)c3ccc(Cl)cc3)c(NCc3ccccc3)o2)cc1,x,x,x,x,x,n
O=C(OCCc1cc2ccccc2c(=O)o1)c1ccco1,n,x,n,n,x,5.4µM
Cc1ccc(Nc2cc(-c3ccccc3)nc(C)n2)cc1,x,x,x,x,x,24µM
Cc1ccc2nc(-c3ccc(NC(=O)COc4ccc(Cl)c(C)c4)cc3)sc2c1,x,x,x,x,14µM,21µM
O=C(COC(=O)c1ccccc1F)Nc1ccc2c(c1)OCCO2,n,x,n,n,x,0.48µM
C#C[C@]1(O)CC[C@H]2C3CCC4=Cc5oncc5CC4(C)C3CCC21C (stereo not given in full),x,n,x,x,n,x
Cc1c(-c2nc(-c3ccccc3F)no2)nnn1-c1cc(F)ccc1F,x,x,x,x,x,0.17µM
CC1=NOC(=O)/C1=C\c1ccc(-c2cccc(Cl)c2)o1,n,n,n,n,n,11µM
COc1ccc2cc3cc(C(=O)N4CCN(C5CCCCC5)CC4)oc3nc2c1,n,x,n,n,x,n
COc1ccc(-c2cn3cc(Br)cnc3n2)cc1,n,n,u,20.6µM,10µM,u
COc1cccc(CNc2ccc(Br)cn2)c1O,1µM,n,2.8µM,u,14µM,1.5µM
CN(C)c1ccc(/C=C/C(=O)c2cccnc2)cc1,n,x,n,n,x,3µM
CCCC(=O)N1c2ccccc2-c2nnc(SC)nc2OC1c1sccc1C (stereo not given),x,x,x,x,n,n
NC(=O)COC(=O)c1c2c(nc3ccccc13)CCCCC2,n,n,n,n,n,n
Cc1ccc2nc(SC(C)C(=O)N3CCOCC3)[nH]c2c1 (stereo not given),2.5µM,n,3.2µM,u,20µM,24µM
O=C(Cc1ccc(Br)cc1)Nc1ncc([N+](=O)[O-])s1,u,x,u,n,x,u
CSc1ncccc1C(=O)Nc1cc(Cl)ccc1N1CCOCC1,x,x,x,n,x,x
Cc1cc(C)nc(NC(=O)c2ccc(Cl)cc2[N+](=O)[O-])c1,n,n,n,n,n,n
CC(=O)c1cc2c(cc1NS(=O)(=O)c1cccc(C(=O)O)c1)OCO2,n,x,n,n,x,n
Cc1cc(C(=O)COC(=O)c2cccc(O)c2)c(C)n1C1CC1,u,x,u,u,x,0.27µM
SMILES,NPC1 promoter act,KinaseGlo FLuc,Rab9 prom act,ELG1 genotoxic,SMN2 splice enh,FLuc modulator
Cc1cccc(OCC(=O)Nc2nccs2)c1C,0.355µM,x,0.355µM,2.06µM,x,1.51µM
N#Cc1nc(-c2ccccc2F)oc1NCc1ccccc1,n,n,n,n,n,n
N#Cc1ccc(OCC(=O)Nc2cccc(S(=O)(=O)NC3=NCCCCC3)c2)cc1,n,x,n,n,x,u
COc1ccccc1CCC(=O)NCCCn1ccc2ccccc21,n,x,n,n,x,n
O=C(/C=C/c1ccccc1Cl)Nc1cccnc1,1.12µM,x,1.78µM,4.11µM,x,1.35µM
COc1ccccc1-c1nc(CNC(=O)NC2CCCCC2)c(C)o1,x,x,x,x,x,n
CC(C)Cc1nnc(NC(=O)c2ccc(N3CCCC3=O)cc2)s1,n,x,n,n,x,n
CCN(C(=O)Cn1c(=O)oc2cc(S(=O)(=O)N3CCCCC3)ccc21)c1ccccc1,x,x,x,x,n,n
O=c1[nH]c2ccccc2nc1/C=C/c1ccc(Cl)cc1,3.2µM,x,0.89µM,9.2µM,x,u
O=C(NN1CCOCC1)c1ccc(Cl)s1,n,n,n,n,x,n
COc1cccc(OCCSc2nc(N)cc(N)n2)c1,u,n,u,u,n,24µM
O=C(CCNc1ccccc1)c1ccc2c(c1)OCO2,2.2µM,n,2.5µM,u,n,4.8µM
Clc1ccc2nc(CSc3nc4ccccc4o3)cn2c1,0.89µM,n,1µM,2.6µM,18µM,1.9µM
COc1cc(NC(=O)c2cccs2)c(C(=O)OCC(=O)c2cc(C)n(-c3ccc(F)cc3)c2C)cc1OC,n,n,n,n,n,9.53µM
O=C1NC(Cc2ccccc2)c2nc3ccc(Br)cc3c(=O)n2-c2cc(Cl)ccc21 (stereo not given),x,x,x,n,x,x
O=C(Nc1cccc(NC(=O)c2ccc(F)cc2)c1)c1ccc(F)cc1,n,x,n,n,x,n
CCOC(=O)CNC(=O)c1sc(NC(=O)c2ccccc2F)nc1C,u,x,u,9.2µM,x,11µM
CCOC(=O)c1ccc(NC(=O)c2ccc(CN3C(=O)CCn4nc(C)cc43)cc2)cc1,x,x,x,x,x,n
CCN(CC)CCNC(=O)c1c(C)oc2ncnc(N3CCOCC3)c12,x,x,x,x,x,n
Cn1ccc(-c2cc(C(=O)O)c3ccccc3n2)n1,n,n,n,n,n,u
O=C(C1CCCN(C2CC(=O)N(c3ccc(Cl)cc3)C2=O)C1)N1CCCC1 (stereo not given),n,x,n,n,x,n
COc1ccc(OC)c(S(=O)(=O)NCc2cc(-c3ccccc3)no2)c1,n,x,n,n,x,n
O=[N+]([O-])c1ccc(Nc2cccc(F)c2)nc1,n,n,n,n,n,n
Cc1ccnc(NC(=O)CNC(=O)COc2ccccc2)c1,n,x,n,u,x,19µM
CC(=O)Nc1ccc(C(=O)CSc2nnc3ccc4ccccc4n23)cc1,x,x,x,x,x,n
CCOC(=O)c1ccc(NC(=O)CC2C(=O)N(c3cccc(OC)c3)C(=O)N2CCOC)cc1 (stereo not given),n,n,n,n,3.98µM,n
O=C(O)c1cccc(NC(=O)c2ccc3c(c2)C(=O)N(Cc2ccco2)C3=O)c1,n,n,n,n,x,0.953µM
COc1ccc(-c2nsc3c(N4CCN(S(=O)(=O)c5ccccc5F)CC4)ncnc23)cc1,n,n,n,n,n,n
COc1ccc2nc(/N=C\N(C)C)sc2c1,n,n,u,n,n,24µM
